# Assay results: PubChem BioAssay (Tox21)
# Where “and” joins values, the source holds several entries; their conditions need not be identical. Equal values may be shown once. Results filed as inconclusive are left out. Entries that show only a call come without a potency. More than one record can exist for a structure, and the calls need not agree. Calls of active or inactive are those of the source. Unless noted, the call rests on the fitted dose curve; in most records, active means well fitted curve in the direction sought with a large enough effect in the repeat runs; inconclusive means weak or mixed curves; inactive means no such curve, though single readings can be large; an effect the other way counts as inactive or inconclusive.
# Key:
# [1] = qHTS assay to identify small molecule antagonists of the androgen receptor (AR) signaling pathway using the MDA cell line in the presence of 0.5 nM R1881 - cell viability counter screen (AID 1259242); further: nearly all actives have a fitted effect of over 45% in size; further: potency means the concentration at half of the fitted maximal effect
# Method in brief: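 Fluorescence from CellTiter-Fluor, which reports protease activity of live cells, was read 30 min after reagent addition to MDA-kb2 cells that had been incubated 16 hr with compound and 0.5 nM R1881.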
# [2] = molecular target: Androgen receptor (Homo sapiens) (UniProt P10275); assay: qHTS assay to identify small molecule antagonists of the androgen receptor (AR) signaling pathway using the MDA cell line in the presence of 0.5 nM R1881 (AID 1259243); further: nearly all actives have a fitted effect of over 50% in size; further: potency means the concentration at half of the fitted maximal effect
# Method in brief: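 Inhibition of R1881 (0.5 nM final) induced reporter signal was measured in human MDA-kb2 cells; note the MMTV promoter also responds to GR. Exposure lasted 16 hr at 37C.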
# [3] = molecular target: Estrogen receptor (Homo sapiens) (UniProt P03372); assay: qHTS assay to identify small molecule antagonists of the estrogen receptor alpha (ER-alpha) signaling pathway using the BG1 cell line in the presence of 0.1 nM 17-beta-estradiol (AID 1259244); further: nearly all actives have a fitted effect of over 50% in size; further: potency means the concentration at half of the fitted maximal effect
# Method in brief: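 Quantitative high-throughput screen in VM7Luc4E2 cells: compound plus 0.1 nM E2 (final), 22 h, 37C, 5% CO2; ONE-Glo added, 30 min room temperature, luminescence measured.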
# [4] = qHTS assay to identify small molecule phospholipidosis (PLD) inducers (AID 1259344; active means well fitted curve in the direction sought with a large enough effect; an effect the other way counts as inactive or inconclusive)
# Method in brief: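 Quantitative HTS in HepG2: compound plus LipidTOX Red dye for 24 h, paraformaldehyde fixation with Hoechst 33342, widefield high-content imaging; amiodarone as positive and DMSO as negative control.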
# [5] = qHTS assay to identify small molecule HDAC inhibitors (AID 1259364); further: nearly all actives have a fitted effect of over 45% in size; further: potency means the concentration at half of the fitted maximal effect
# Method in brief: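 Endogenous HDAC class I/II activity was measured in wild-type HCT-116 cells by HDAC-Glo luminescence after 2 h compound treatment.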
# [6] = qHTS assay to identify small molecule HDAC inhibitors - cell viability counter screen (AID 1259365); further: nearly all actives have a fitted effect of over 50% in size; further: potency means the concentration at half of the fitted maximal effect
# Method in brief: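 Wild-type HCT-116 cells were seeded at 1,500 per well, incubated overnight at 37 C, then exposed to compounds in DMSO for 2hr. Viability was read by CellTiter-Glo luminescence after 30min at room temperature.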
# [7] = qHTS assay to identify small molecule antagonists of the sonic hedgehog signaling (Shh) pathway - cell viability counter screen (AID 1259367); further: nearly all actives have a fitted effect of over 55% in size; further: potency means the concentration at half of the fitted maximal effect
# Method in brief: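 Seed 3T3 Gli1-Luc cells at 2,000 per well; incubate 4 hr; add compound in DMSO, then conditioned medium; incubate at 37C with 5% CO2; add CellTiter-Fluor after 23 hr; read fluorescence 1 hr later.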
# [8] = qHTS assay to identify small molecule agonists of the sonic hedgehog signaling (Shh) pathway (AID 1259368; calls by dose curve; further: series mostly up to about 92 µM; nearly all actives have a fitted effect of over 15% in size)
# Method in brief: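 Luminescent signal was taken as a measure of Gli1-controlled luciferase expression in stably transfected NIH/3T3-derived cells that had been treated for 24 hr with compounds delivered in DMSO.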
# [9] = qHTS assay to identify small molecule antagonists of the sonic hedgehog signaling (Shh) pathway (AID 1259369; calls by dose curve; further: nearly all actives have a fitted effect of over 45% in size; further: potency means the concentration at half of the fitted maximal effect)
# Method in brief: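 Screening used 3T3Gli1-Luc cells at 2,000 per well, compounds delivered in DMSO, and conditioned medium as agonist stimulus; plates incubated 24hr at 37 C and 5% CO2 before a 30min luciferase step.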
# [10] = qHTS assay to identify small molecule agonists of the sonic hedgehog signaling (Shh) pathway - cell viability counter screen (AID 1259366); further: nearly all actives have a fitted effect of over 50% in size; further: potency means the concentration at half of the fitted maximal effect
# Method in brief: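 NIH/3T3-derived 3T3 Gli1-Luc cells (stable Gli1-responsive firefly luciferase reporter) were seeded, rested 4 hr at 37 C/5% CO2, then exposed to compounds in DMSO for 24 hr; viability was read by CellTiter-Fluor fluorescence in the same wells.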
# Androgen receptor (Homo sapiens), sequence (P10275 whole entry, looked up): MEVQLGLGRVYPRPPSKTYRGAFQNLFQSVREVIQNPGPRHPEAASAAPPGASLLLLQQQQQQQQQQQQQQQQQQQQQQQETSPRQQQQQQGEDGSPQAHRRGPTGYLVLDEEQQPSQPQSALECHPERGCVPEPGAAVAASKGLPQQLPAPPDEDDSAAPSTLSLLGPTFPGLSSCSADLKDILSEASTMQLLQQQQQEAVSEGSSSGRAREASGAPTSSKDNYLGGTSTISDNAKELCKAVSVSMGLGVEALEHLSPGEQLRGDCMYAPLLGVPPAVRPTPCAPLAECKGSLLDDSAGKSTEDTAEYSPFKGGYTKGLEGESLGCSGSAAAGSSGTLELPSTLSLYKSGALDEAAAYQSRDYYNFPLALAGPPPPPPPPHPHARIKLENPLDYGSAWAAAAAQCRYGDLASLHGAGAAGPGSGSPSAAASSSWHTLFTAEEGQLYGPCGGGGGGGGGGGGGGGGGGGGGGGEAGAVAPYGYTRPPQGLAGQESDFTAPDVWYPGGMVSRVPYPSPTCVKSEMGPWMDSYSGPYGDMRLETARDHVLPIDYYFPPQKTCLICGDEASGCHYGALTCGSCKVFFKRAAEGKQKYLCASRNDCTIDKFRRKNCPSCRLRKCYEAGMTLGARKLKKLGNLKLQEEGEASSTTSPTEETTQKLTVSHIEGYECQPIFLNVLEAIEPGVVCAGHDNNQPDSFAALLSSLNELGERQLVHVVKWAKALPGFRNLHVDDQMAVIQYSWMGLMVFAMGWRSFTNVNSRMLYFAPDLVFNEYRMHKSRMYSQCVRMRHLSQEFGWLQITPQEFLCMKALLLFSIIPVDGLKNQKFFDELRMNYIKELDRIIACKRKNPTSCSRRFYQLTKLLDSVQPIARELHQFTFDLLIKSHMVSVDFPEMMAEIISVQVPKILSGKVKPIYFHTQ
# Estrogen receptor (Homo sapiens), sequence (P03372 whole entry, looked up): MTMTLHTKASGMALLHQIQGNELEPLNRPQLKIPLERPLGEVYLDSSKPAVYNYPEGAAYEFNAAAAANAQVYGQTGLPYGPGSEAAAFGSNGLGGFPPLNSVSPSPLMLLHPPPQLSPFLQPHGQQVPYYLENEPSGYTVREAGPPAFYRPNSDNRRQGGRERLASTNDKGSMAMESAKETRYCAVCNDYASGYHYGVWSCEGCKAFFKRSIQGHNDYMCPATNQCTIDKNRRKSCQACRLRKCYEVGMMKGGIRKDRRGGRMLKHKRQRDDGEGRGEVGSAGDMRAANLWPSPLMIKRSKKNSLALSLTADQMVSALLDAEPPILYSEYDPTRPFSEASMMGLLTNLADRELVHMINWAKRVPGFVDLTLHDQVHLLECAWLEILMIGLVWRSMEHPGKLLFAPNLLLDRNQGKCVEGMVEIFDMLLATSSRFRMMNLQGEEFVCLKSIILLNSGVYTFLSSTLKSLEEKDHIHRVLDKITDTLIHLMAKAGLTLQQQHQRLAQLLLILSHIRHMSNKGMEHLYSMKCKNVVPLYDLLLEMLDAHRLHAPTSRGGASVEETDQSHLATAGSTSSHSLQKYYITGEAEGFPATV
SMILES,Potency [1],Potency [2],Potency [3],Potency [4],Potency [5],Potency [6],Potency [7],Potency [8],Potency [9],Potency [10]
Nc1nc(=S)c2[nH]cnc2[nH]1,inactive,inactive,inactive,inactive,inactive,inactive,inactive,inactive,842 nM (active) and 545 nM (active) and 596 nM (active),
CC(=O)N[C@@H](CS)C(=O)O,inactive,,inactive,inactive,inactive,inactive,inactive,inactive,inactive,inactive
CCCCCCCCCCCCCC[P+](CCCC)(CCCC)CCCC,27.1 µM (active) and 21.7 µM (active),1.08 µM (active) and 1.72 µM (active),2.71 µM (active) and 4.33 µM (active),,inactive,68.2 µM (active) and 68.6 µM (active),30.5 µM (active) and 30.6 µM (active),inactive,24.2 nM (active) and 61.1 nM (active),
CC(C)(O)CCC(C)(C)O,inactive,inactive,inactive,,inactive,inactive,inactive,inactive,inactive,inactive
Cc1ccc(S(=O)(=O)Oc2ccc(N=Nc3ccc(-c4ccc(N=Nc5c(O)ccc6cc(S(=O)(=O)O)cc(S(=O)(=O)O)c56)c(C)c4)cc3C)cc2)cc1,27.4 µM (active) and 17.8 µM (active),17.3 µM (active) and 20 µM (active),,,inactive,,24.4 µM (active) and 20 µM (active),inactive,inactive,
O=C(OCc1ccccc1)c1ccc(O)cc1,inactive,,inactive,inactive,12.2 µM (active) and 11.9 µM (active),inactive,68.6 µM (active) and inactive,inactive,43.3 µM (active) and inactive,inactive
CCC(C)(Oc1ccc(C2(c3ccc(OC(C)(CC)C(=O)O)cc3)CCCCC2)cc1)C(=O)O (centres undefined),inactive,inactive,inactive,inactive,inactive,inactive,inactive,inactive,inactive,inactive
OCC(CO)N[C@H]1C[C@](O)(CO)[C@@H](O)[C@H](O)[C@H]1O,inactive,inactive,inactive,inactive,inactive,inactive,inactive,inactive,inactive,inactive
CCOc1ccccc1C(N)=O,inactive,inactive,inactive,inactive,inactive,inactive,inactive,inactive,inactive,
BrC1CCC(Br)C(Br)CCC(Br)C(Br)CCC1Br (centres undefined),inactive,inactive,inactive,,inactive,inactive,inactive,inactive,32.6 µM (active),inactive
CCCC(=O)c1ccccc1,inactive,inactive,,,inactive,inactive,inactive,inactive,inactive,inactive
CC(C)CCOCc1ccccc1,inactive,inactive,inactive,,inactive,inactive,inactive,inactive,inactive,inactive
Nc1cc(Cl)c(-c2cc(Cl)c(N)cc2Cl)cc1Cl,inactive,4.32 µM (active) and 2.17 µM (active),24.3 µM (active) and 34.4 µM (active),,inactive,inactive,54.4 µM (active) and 38.6 µM (active),inactive,1.09 µM (active) and 864 nM (active),
C#CC(C)(CC)OC(=O)c1ccccc1C(=O)O (centres undefined),inactive,inactive,inactive,,inactive,inactive,inactive,inactive,,inactive
CC1COC(=O)O1 (centres undefined),inactive,inactive,inactive,,inactive,inactive,inactive,inactive,inactive,inactive
CCC[C@H](N[C@@H](C)C(=O)N1[C@H](C(=O)O)C[C@@H]2CCCC[C@@H]21)C(=O)OCC,inactive,,inactive,inactive,inactive,inactive,inactive,inactive,inactive,inactive
O=C(O)Cn1cnnn1,inactive,inactive,inactive,,inactive,inactive,inactive,inactive,inactive,inactive
COC(=O)c1cccc(C(=O)OC)c1,inactive,inactive,inactive,,inactive,inactive,inactive,inactive,inactive,inactive
CCN(CC)C(=S)SSC(=S)N(CC)CC,inactive,122 nM (active) and 39.5 nM (active) and 106 nM (active),243 nM (active) and 279 nM (active),inactive,inactive,inactive,433 nM (active) and 1.25 µM (active) and 2.66 µM (active),inactive,217 nM (active) and 7.9 nM (active) and 1.33 µM (active),243 nM (active) and 99.2 nM (active) and 596 nM (active)
CC(=O)Nc1ccc(C(=O)CCl)cc1,inactive and 54.5 µM (active),inactive and 54.5 µM (active),,,inactive,inactive,inactive,inactive,inactive and 30.6 µM (active),21.7 µM (active)

SMILES,Potency [1],Potency [2],Potency [3],Potency [4],Potency [5],Potency [6],Potency [7],Potency [8],Potency [9],Potency [10]
O=Cc1ccc(Cl)cc1,inactive,inactive,,,inactive,inactive,inactive,inactive,inactive,inactive
COc1cc(C(=S)N2CCOCC2)ccc1O,inactive,inactive,inactive,inactive,inactive,inactive,inactive,inactive,inactive,inactive
CCCCCC(=O)O[C@]1(C(C)=O)CC[C@H]2[C@@H]3CCC4=CC(=O)CC[C@]4(C)[C@H]3CC[C@@]21C,43 µM (active),,48.2 µM (active),inactive,inactive,inactive,68.1 µM (active) and inactive,inactive,,inactive
Oc1c(Cl)cc(Cl)c(Cl)c1Cc1c(O)c(Cl)cc(Cl)c1Cl,8.41 µM (active),3.43 µM (active) and 6.11 µM (active) and 6.68 µM (active),,inactive,inactive,inactive,inactive,inactive,1.93 µM (active) and 1.54 µM (active),30.5 µM (active) and inactive
CCOc1ccc2c(c1)C(C)=CC(C)(C)N2,inactive,,inactive,inactive,inactive,inactive,inactive,inactive,,inactive
CCc1ccc(C(c2ccc(CC)cc2)C(Cl)Cl)cc1,inactive,49.3 µM (active),inactive,,inactive,inactive,inactive,inactive,inactive,inactive
CCN(CC)C(=O)Nc1ccc(OCC(O)CNC(C)(C)C)c(C(C)=O)c1 (centres undefined),inactive,inactive,inactive,inactive,inactive,inactive,inactive,inactive,inactive,inactive
NC(=Nc1ccccc1)Nc1ccccc1,inactive,,10.9 µM (active),inactive,686 nM (active) and inactive,inactive,inactive,inactive,2.43 µM (active),inactive
C1COC(NC(C2CC2)C2CC2)=N1,inactive,,inactive,inactive,inactive,inactive,inactive,inactive,inactive,inactive
Cc1cc(OCCOCC[N+](C)(C)Cc2ccccc2)ccc1C(C)(C)CC(C)(C)C,43 µM (active) and 26.6 µM (active),13.6 µM (active) and 13.3 µM (active),60.8 µM (active) and 29.8 µM (active),inactive,inactive,inactive,,inactive,10.8 µM (active) and 6.68 µM (active),48.3 µM (active)
Cc1ccc(-c2cc(C(F)(F)F)nn2-c2ccc(S(N)(=O)=O)cc2)cc1,inactive,54.3 µM (active) and 68.6 µM (active),inactive,inactive,inactive,inactive,54.3 µM (active) and 61.1 µM (active) and inactive,inactive,21.6 µM (active) and 13.7 µM (active) and inactive,60.9 µM (active) and 61.1 µM (active) and inactive
Cc1c(O)cccc1C(=O)N[C@@H](CSc1ccccc1)[C@H](O)CN1C[C@H]2CCCC[C@H]2C[C@H]1C(=O)NC(C)(C)C,59.5 µM (active) and 26.6 µM (active),18.8 µM (active),,inactive,inactive,inactive,2.37 µM (active) and 3.76 µM (active),inactive,8.41 µM (active) and 29.8 µM (active),1.5 µM (active) and 1.88 µM (active)
CN1C(=O)c2ccc([N+](=O)[O-])cc2C1=O,inactive,inactive,inactive,,inactive,inactive,inactive,inactive,inactive,
COc1ccc(Cc2cnc(N)nc2N)cc1OC,inactive,inactive,inactive,inactive,inactive,inactive,inactive,inactive,inactive,
CC1=CC(=O)c2ccccc2C1=O,43.3 µM (active),21.7 µM (active) and 29.8 µM (active),30.6 µM (active) and 29.8 µM (active),inactive,inactive,68.6 µM (active) and inactive,27.3 µM (active) and 13.3 µM (active),inactive,24.3 µM (active) and 16.8 µM (active),
Nc1ccc(O)cc1,50.4 µM (active) and inactive,25.3 µM (active) and inactive,28.4 µM (active) and inactive,inactive,inactive,inactive,31.8 µM (active) and inactive,inactive,7.99 µM (active) and inactive,17.9 µM (active)
Cc1scc2c1N(C(=O)CN1CCN(C)CC1)c1ccccc1NC2=O,inactive,,inactive,inactive,inactive,inactive,inactive,inactive,inactive,inactive
CCCCC(CC)COC(=O)CC(C(=O)OCC(CC)CCCC)S(=O)(=O)O (centres undefined),inactive,,inactive,inactive,inactive,inactive,inactive,inactive,inactive,
O=C1NCC2(CCN(CCc3ccccc3)CC2)O1,inactive,,inactive,inactive,inactive,inactive,inactive,inactive,inactive,
